Results on 17 compounds are retold here after PubChem BioAssay (NCATS).

In one assay the test system is 3D7. The experiment in a line: qHTS profiling for inhibitors of Plasmodium falciparum proliferation (AID 504749). Further: nearly all actives have a fitted effect of over 60% in size.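 On activity, negative = inhibition: 0% = DMSO vehicle and full inhibition = artemisinin control.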 The settings on record: P. falciparum in erythrocytes, SYBR Green DNA, 72 h; series mostly up to 28.7 µM. The method, boiled down:
(§1)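 Three-day growth assay of blood-stage parasites in erythrocytes (0.3% parasitemia, 2.5% hematocrit) at 37 C, 5% CO2, quantified by SYBR Green DNA staining after overnight detergent lysis.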
(In qHTS, concentration-response curves come from the screen itself.)

In a further assay the test system is 7G8. The description is as above. The settings on record: P. falciparum in erythrocytes, SYBR Green DNA, 72 h; series mostly up to 28.7 µM. The method, boiled down: as §1
Another assay has as its system AA1029. The description is as above. The settings on record: P. falciparum in erythrocytes, SYBR Green DNA, 72 h; series mostly up to 28.7 µM. The method in brief: as §1
Another assay concerns C2A. The description is as above. The following applies: P. falciparum in erythrocytes, SYBR Green DNA, 72 h; series mostly up to 28.7 µM. The method in brief: as §1
Assay in assay [1]: as above
The following applies: P. falciparum in erythrocytes, SYBR Green DNA, 72 h. The method in brief: as §1

A further assay deals with AS120. The description is as above. The settings on record: P. falciparum in erythrocytes, SYBR Green DNA, 72 h; series mostly up to 28.7 µM. The method in brief:
as §1

For a further assay, the system named is ATS189. The assay is described as above. The following applies: P. falciparum in erythrocytes, SYBR Green DNA, 72 h; series mostly up to 28.7 µM. The method, boiled down: as §1
Another assay relates to ATS95. The assay is described as above. The settings on record: P. falciparum in erythrocytes, SYBR Green DNA, 72 h; series mostly up to 28.7 µM. The method in brief:
as §1

A further assay concerns CP185. Described as above. The settings on record: P. falciparum in erythrocytes, SYBR Green DNA, 72 h; series mostly up to 28.7 µM. The method in brief:
as §1

For another assay, the system named is CP191. The assay is described as above. The settings on record: P. falciparum in erythrocytes, SYBR Green DNA, 72 h; series mostly up to 28.7 µM. The method in brief:
as §1

The mark [2] stands for this setting: at 12.8 µM (top of the series), parasite line A.
[3] abbreviates: at 12.8 µM (top of the series), parasite line B.
[4] abbreviates: at 28.7 µM (top of the series), parasite line A.
Setting [5] is: at 28.7 µM (top of the series), parasite line B.

Each structure is given as a SMILES string. Records with an inconclusive call do not appear. Values without a mark were called inactive. Activity calls are given as the source filed them. The call rests on the fitted dose curve; in most records, active means well fitted inhibition curve with a large enough effect; inconclusive means small, poorly fitted or top-dose-only effect; inactive means flat fitted curve, though single readings scatter.
Potency means the concentration at half of the fitted maximal effect.

Turning to `COCC(=O)N(c1c(C)cccc1C)C(C)C(=O)OC` (stereo not given), the Potency result in the assay on 3D7, in the assay on 7G8, in the assay with AA1029 and in the assay on C2A was “inactive” throughout.

As for `OC(c1ccccc1)(c1ccccc1)C1CCNCC1`, the activity, negative = inhibition is 1.93% in assay [1] (setting [2]) and 13.2% in assay [1] (setting [3]). The Potency result in the assay on 3D7, in the assay with AA1029, in the assay on AS120, in the assay on ATS189, in the assay on ATS95 and in the assay on C2A was “inactive” each time. Further, the Potency result in the assay with CP185 and in the assay on CP191 was “inactive” each time.

As to `CC(C)(O)C(Cl)(Cl)Cl`, the Potency is 11.2 µM (active) in [1] (parasite line A); 12.6 µM (active) in assay [1] (parasite line B); 2 µM (active) with 3D7; 0.316 µM (active) with 7G8; 12.6 µM (active) in the assay with AA1029; 4.47 µM (active) with AS120. In addition, the Potency in the assay on ATS189 is 3.16 µM (active); in the assay on ATS95 it was 10 µM (active); in the assay on CP191 it was 3.16 µM (active).

For `CCNc1nc(Cl)nc(NCC)n1`, in assay [1] (setting [4]), the activity, negative = inhibition is 3.24%. Also, the Potency result in the assay on 3D7, with 7G8, in the assay on AA1029, in the assay on AS120, in the assay on ATS189 and in the assay with ATS95 was “inactive” throughout. In addition, the Potency result with C2A, in the assay on CP185 and in the assay on CP191 was “inactive” each time.

In the case of `O=C(NC(=O)c1c(F)cccc1F)Nc1cc(Cl)c(OC(F)(F)C(F)C(F)(F)F)cc1Cl` (stereo not given), in the assay with AS120, the Potency was 8.91 µM (active).

As to `O=C(CCCN1CCC(n2c(=O)[nH]c3ccccc32)CC1)c1ccc(F)cc1`, the Potency in [1] (parasite line A) is 3.16 µM (active); in assay [1] (parasite line B), 3.16 µM (active); in the assay with 3D7 it was 1 µM (active); in the assay with 7G8 it was 0.158 µM (active); with AA1029, 3.55 µM (active); with AS120, 2.24 µM (active). Besides, the Potency in the assay with ATS189 is 1.58 µM (active); with ATS95, 3.16 µM (active); in the assay with CP191 it was 1 µM (active).

As to `CCCCCCCCCCCC[N+](C)(C)CCOc1ccccc1`, the Potency in assay [1] (parasite line A) was 3.55 µM (active); in [1] (parasite line B), 5.01 µM (active); with 3D7, 5.01 µM (active); with 7G8, 3.98 µM (active); with AA1029, 5.01 µM (active); in the assay on AS120, 5.01 µM (active). Moreover, the Potency is 8.91 µM (active) in the assay on ATS189, 7.08 µM (active) with C2A, 7.94 µM (active) in the assay on CP185 and 4.47 µM (active) in the assay with CP191.

`CC(C)(C)OC(=O)c1ncn2c1[C@@H]1CCCN1C(=O)c1c(Br)cccc1-2`: the activity, negative = inhibition is 0.318% in assay [1] (setting [4]) and 11.2% in [1] (setting [5]). For the same compound, the Potency result in the assay on 3D7, with AA1029, with AS120, in the assay on ATS189, in the assay with ATS95 and in the assay with C2A was “inactive” each time. Moreover, the Potency entry with CP185 and in the assay on CP191 was “inactive” each time.

Regarding `N#Cc1nn(-c2c(Cl)cc(C(F)(F)F)cc2Cl)c(N)c1S(=O)C(F)(F)F` (stereo not given), the Potency in assay [1] (parasite line A) was 5.01 µM (active); in [1] (parasite line B), 8.91 µM (active); in the assay with 3D7, 8.91 µM (active); in the assay on 7G8, 3.55 µM (active); in the assay on AA1029, 8.91 µM (active); in the assay with ATS95, 12.6 µM (active). Also, the Potency was 8.91 µM (active) with C2A and 6.31 µM (active) with CP191.

`CN1C(=O)CN=C(c2ccccc2)c2cc([N+](=O)[O-])ccc21`: the activity, negative = inhibition in assay [1] (setting [4]) is 1.56%; in [1] (setting [5]), -3.67%. Moreover, the Potency entry in the assay with 3D7, with 7G8, in the assay on AA1029, in the assay with AS120, in the assay with ATS189 and with ATS95 was “inactive” throughout. Also, the Potency entry in the assay on C2A, in the assay on CP185 and with CP191 was “inactive” in each case.

Regarding `ClC1=C(Cl)C2(Cl)C(CBr)CC1(Cl)C2(Cl)Cl` (stereo not given), the activity, negative = inhibition is -10.4% in [1] (setting [4]) and -10.5% in assay [1] (setting [5]). Besides, the Potency result with AA1029, in the assay on AS120, in the assay on ATS189, in the assay on ATS95, with C2A and with CP185 was “inactive” throughout. In the assay on CP191, the Potency result was “inactive”.

As to `OC(O)C(Cl)(Cl)Cl`, the activity, negative = inhibition in assay [1] (setting [4]) is 9.58%; in assay [1] (setting [5]), 19.3%. Besides, the Potency result with 3D7, in the assay with AA1029, with AS120, in the assay with ATS189, with ATS95 and with C2A was “inactive” each time. Further, the Potency entry in the assay with CP185 is “inactive”.

For `NCc1cccnc1`, the values for the activity, negative = inhibition in assay [1] (setting [4]) and in assay [1] (setting [5]) were -9.24% and -2.31%, respectively. Further, the Potency result in the assay on 3D7, in the assay with 7G8, with AA1029, with AS120, in the assay on ATS189 and with ATS95 was “inactive” in each case. Besides, the Potency entry with C2A, with CP185 and in the assay on CP191 was “inactive” in each case.

In the case of `CC(C)[N+](C)(CCC(C(N)=O)(c1ccccc1)c1ccccc1)C(C)C`, the activity, negative = inhibition in assay [1] (setting [2]) was -4.63%; in assay [1] (setting [3]) it was 4.79%. Further, the Potency entry with 3D7, in the assay on AA1029, in the assay with AS120, with ATS189, with ATS95 and with C2A was “inactive” in each case. In addition, the Potency result in the assay on CP185 and in the assay on CP191 was “inactive” throughout.

For `CCOC(=O)NC(O)C(Cl)(Cl)Cl` (stereo not given), the activity, negative = inhibition in assay [1] (setting [4]) is 5.94%; in [1] (setting [5]), 0.346%. Besides, the Potency result in the assay on 3D7, with 7G8, with AA1029, with AS120, in the assay with ATS189 and with ATS95 was “inactive” each time. The Potency entry in the assay with C2A, with CP185 and in the assay with CP191 was “inactive” each time.

Consider `CCC1(c2ccccc2)CCC(=O)NC1=O` (stereo not given), for which the activity, negative = inhibition in assay [1] (setting [4]) was 14.1%; in assay [1] (setting [5]), 13.3%. The Potency entry in the assay on 3D7, in the assay with AA1029, with AS120, in the assay with ATS189, in the assay with ATS95 and in the assay on C2A was “inactive” each time. For the same compound, the Potency result in the assay on CP185 and with CP191 was “inactive” each time.

On to `Cc1c(Cl)c(=O)oc2cc(OP(=O)(OCCCl)OCCCl)ccc12`, for which the Potency in assay [1] (parasite line A) is 8.91 µM (active); in the assay with 7G8, 12.6 µM (active); in the assay on AA1029, 11.2 µM (active); in the assay on AS120, 11.2 µM (active); in the assay on ATS189, 11.2 µM (active); in the assay with ATS95, 7.94 µM (active). Also, the Potency in the assay on C2A and with CP191 was 10 µM (active) in each case.
